SMILES strings stand for the structures. Records with an inconclusive call do not appear. Entries that show only a call come without a potency. Activity calls are given as the source filed them. The call rests on the fitted dose curve; in most records, active means well fitted curve in the direction sought with a large enough effect; inconclusive means small, poorly fitted or top-dose-only effect, or another doubt; inactive means no such curve, though single readings can be large; an effect the other way counts as inactive or inconclusive.

One assay is described as follows: qHTS for differential inhibitors of proliferation of Plasmodium falciparum line 3D7 (AID 1876). Further: potency means the concentration at half of the fitted maximal effect. The following applies: P. falciparum 3D7 proliferation inhibition; series mostly up to 28.7 µM. (Quantitative high-throughput screening tests each substance at several concentrations.)
Consider `O=c1cc(N2CCOCC2)oc2c(-c3ccccc3)cccc12`, for which the Potency entry was “inactive”.

For `O=c1c(O)c(-c2cc(O)c(O)c(O)c2)oc2cc(O)cc(O)c12`, the Potency was 10 µM (active).

As for `CN(C)CCCC1(c2ccc(F)cc2)OCc2cc(C#N)ccc21` (stereo not given), the Potency is 10 µM (active).

In the case of `O=C1c2ccccc2-c2n[nH]c3cccc1c23`, the Potency was 12.6 µM (active).

Another assay is described as follows: qHTS for differential inhibitors of proliferation of Plasmodium falciparum line D10 (AID 1877).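 Further: parasites grown with compound for 72 h before DNA staining.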 The following applies: series mostly up to 28.7 µM.
For the compound `O=C1NC(=O)C(c2ccccc2[N+](=O)[O-])=C1Nc1ccc(O)c(Cl)c1`, the Potency result is “inactive”.

Consider `O=c1cc(N2CCOCC2)oc2c(-c3ccccc3)cccc12`, for which the Potency result is “inactive”.

With `Cc1cccc(C#Cc2ccccc2)n1`, the Potency entry was “inactive”.

With `Cc1cc(O)c2c(c1)C(=O)c1cc(O)cc(O)c1C2=O`, the Potency entry was “inactive”.

The nature of the next assay: qHTS for differential inhibitors of proliferation of Plasmodium falciparum line Dd2 (AID 1882). Further: nearly all actives have a fitted effect of over 65% in size. Further: potency means the concentration at half of the fitted maximal effect. The settings on record: Potency: Plasmodium falciparum Dd2 proliferation inhibition; series mostly up to 28.7 µM. The method in brief: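 RBC culture, 0.3% parasitemia / 2.5% Hct final; cpd added by pin tool in DMSO; 72 h, 37 C, 5% CO2; lysis buffer + SYBR Green I, o/n RT dark; FI 485/535; norm. to artemisinin 0.29 uM and DMSO.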
In the case of `Cc1c(OCC(F)(F)F)ccnc1CS(=O)c1nc2ccccc2[nH]1` (stereo not given), the Potency entry was “inactive”.

In the case of `O=C1NC(=O)C(c2ccccc2[N+](=O)[O-])=C1Nc1ccc(O)c(Cl)c1`, the Potency entry is “inactive”.

For `O=c1cc(N2CCOCC2)oc2c(-c3ccccc3)cccc12`, the Potency result was “inactive”.

Turning to `Cc1cccc(C#Cc2ccccc2)n1`, the Potency entry is “inactive”.

As to `O=c1c(O)c(-c2cc(O)c(O)c(O)c2)oc2cc(O)cc(O)c12`, the Potency is 4.47 µM (active).

On to `COc1cc2nc(N3CCN(C(=O)C4CCCO4)CC3)nc(N)c2cc1OC` (stereo not given), for which the Potency result is “inactive”.

In the case of `Cc1cc(O)c2c(c1)C(=O)c1cc(O)cc(O)c1C2=O`, the Potency entry was “inactive”.

The values are drawn from PubChem BioAssay (NCATS).
